An excerpt weighted towards active compounds, which were near 19% of everything screened.
TDP1 block = qHTS Assay for Inhibitors of Tyrosyl-DNA Phosphodiesterase (TDP1) | Potency, µM (series often up to 130 µM), without a hit: at the highest dose activity change, negative = inhibition, most hits filed as inhibitors | Tyrosyl-DNA phosphodiesterase 1 (Homo sapiens), Q9NUW8 | hit rate 0.28% among 350,000 | recombinant TDP1, AlphaScreen DNA substrate cleavage; also: potency is read from the fitted curve at half-maximal effect; % is scaled to controls: 0 for no effect and ±100 for the full control effect; nearly all actives have a fitted effect of over 40% in size
Target sequence (Q9NUW8 whole entry, looked up): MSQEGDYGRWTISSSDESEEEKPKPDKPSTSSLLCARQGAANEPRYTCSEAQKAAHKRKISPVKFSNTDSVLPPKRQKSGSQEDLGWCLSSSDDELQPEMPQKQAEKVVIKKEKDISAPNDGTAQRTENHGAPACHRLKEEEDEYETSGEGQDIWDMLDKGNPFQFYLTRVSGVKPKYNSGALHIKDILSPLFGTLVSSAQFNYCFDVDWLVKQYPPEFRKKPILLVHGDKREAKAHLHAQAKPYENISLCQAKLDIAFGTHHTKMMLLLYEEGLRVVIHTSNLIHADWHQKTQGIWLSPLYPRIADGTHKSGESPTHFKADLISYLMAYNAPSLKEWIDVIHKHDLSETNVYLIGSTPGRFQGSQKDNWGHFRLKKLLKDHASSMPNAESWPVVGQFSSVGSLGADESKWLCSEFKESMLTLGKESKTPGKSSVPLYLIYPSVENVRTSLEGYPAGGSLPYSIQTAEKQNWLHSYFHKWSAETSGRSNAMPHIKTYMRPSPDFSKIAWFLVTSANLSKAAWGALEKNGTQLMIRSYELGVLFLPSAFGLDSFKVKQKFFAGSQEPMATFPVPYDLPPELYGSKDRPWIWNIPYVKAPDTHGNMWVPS
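Tdp1 1 nM final; 15 min RT w/ cpd; substrate 15 nM, 5 min; beads 10 ug/ml, 10 min; AlphaScreen read. Neg ctrl: no enzyme.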
IL1B secr inh = qHTS for Inhibitors of Inflammasome Signaling: IL-1-beta AlphaLISA Primary Screen; THP-1 LPS/ATP IL-1B secretion, AlphaLISA, 16 h; hits give low values; hit rate 4.7% among 360,000; activity change, % at 57.5 µM; in the data active = activity change below about -50%; inconclusive = mostly about -30% to -49%; also: % is scaled to controls: 0 for no effect and ±100 for the full control effect
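THP-1 cells pretreated 1 hr with compounds (up to 57.5 uM final), then stimulated with LPS (250 ng/mL final) plus ATP (1.25 mM final); secreted IL-1B measured by AlphaLISA after 16 hr, decreased signal indicating inhibition.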
HepG2 tox = qHTS for Inhibitors of TGF-b: Cytotox Counterscreen | AID 588856, 2011 | HepG2 CAGA-GFP viability, ATP luminescence, 18 h | hit rate 0.76% among 410,000 | Potency, µM (top dose mostly 46.1 µM), for inactives: top-dose activity change, negative = cytotoxicity, most hits filed as cytotoxic; also: potency is read from the fitted curve at half-maximal effect
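HepG2 CAGA-GFP cells (1000/well, DMEM with 1% FBS) received compound, then TGF-beta at 500 pg/mL final, and were incubated 18 hours at 37 degrees C. Viability was read by CellTiter-Glo luminescence. Media-only wells were set as complete cell-killing and DMSO as no toxicity.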
TGFb SMAD3 inh = qHTS for Inhibitors of TGF-b; Potency, µM (top dose mostly 46.1 µM), for the others: at the highest dose activity, negative = inhibition, most hits filed as inhibitors; hit rate 1.2% among 410,000; HepG2 CAGA-GFP TGF-b/SMAD3 reporter, GFP fluorescence, 18 h; TGF-beta stimulated, 500 pg/mL final; also: potency is read from the fitted curve at half-maximal effect; % is scaled to controls: 0 for no effect and ±100 for the full control effect; nearly all actives have a fitted effect of over 65% in size
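Read-out: total well GFP (ex488/em500-530) summed from mean per-cell fluorescence. Cells: HEPG2 CAGA-GFP, 1% FBS DMEM, 18 h at 37 degrees C with 500 pg/mL final TGF-beta. Unstimulated wells served as the full-inhibition control; stimulated DMSO wells = 0%.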
DT40 TDP1 CPT = qHTS for Inhibitors of human tyrosyl-DNA phosphodiesterase 1 (TDP1): qHTS in cells in presence of CPT | chicken DT40 Tdp1-/-;hTDP1 cells + 20 nM CPT, ATP luminescence, 48 h | Potency, µM (doses to about 46.2 µM), inactives show at the top dose activity change, negative = growth inhibition, actives largely listed as inhibitors | hit rate 12% among 420,000 | AID 686979, 2013; also: potency is read from the fitted curve at half-maximal effect; % is scaled to controls: 0 for no effect and ±100 for the full control effect; nearly all actives have a fitted effect of over 55% in size
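Cell growth measured by CellTiter-Glo luminescence after a minimum 48 h, 37 C compound exposure with 20 nM CPT in Tdp1-knockout DT40 cells stably expressing hTDP1, seeded 400/well; qHTS titration format.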
DT40 TDP1 no CPT = qHTS for Inhibitors of human tyrosyl-DNA phosphodiesterase 1 (TDP1): qHTS in cells in absence of CPT; DT40 Tdp1-/- hTDP1 cells, no CPT, ATP luminescence, 48 h; Potency, µM (doses to about 46.2 µM), for inactives: top-dose activity change, negative = growth inhibition, most hits filed as inhibitors; hit rate 15% among 420,000; AID 686978, 2013; also: potency is read from the fitted curve at half-maximal effect; % is scaled to controls: 0 for no effect and ±100 for the full control effect; nearly all actives have a fitted effect of over 55% in size
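Growth kinetics read by CellTiter-Glo luminescence after ≥48 hr at 37 °C. Cells: DT40 Tdp1-/- stably carrying human TDP1, 400 per well, compound exposure in the absence of CPT (DMSO vehicle).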
Starred values were filed as active, the others as inactive; ? = inconclusive; . = no result shown; [ ] = another dose, or the depositor's remark. Unless noted, calls follow the shape of the dose curve; as a rule, active = well fitted curve in the direction sought with a large enough effect; inconclusive = small, poorly fitted or top-dose-only effect, or another doubt; inactive = no such curve, though single readings can be large; an effect the other way counts as inactive or inconclusive.

SMILES | TDP1 block | IL1B secr inh | HepG2 tox | TGFb SMAD3 inh | DT40 TDP1 CPT | DT40 TDP1 no CPT
CCOC(=O)CNC(=O)O[C@@H]1Cc2cc(OC)ccc2O[C@H]1c1cccc(OC)c1 | 3.7% | . | . | . | . | .
COc1ccc(OC)c(S(=O)(=O)NCC(c2ccc(N(C)C)cc2)N2CCOCC2)c1 (stereo not drawn) | -3.8% | . | -20.0% | -40.3% | -21.9% | -18.7%
COc1cccc(-n2c(SCC(=O)Nc3c(C)cc(C)cc3C)nc3c([nH]c4ccccc43)c2=O)c1 | -2.2% | . | -26.1% | -0.7% | 11.6µM* | 13µM*
C(=Cc1c[nH]c2ccccc12)c1nccc2ccccc12 | . | -82.0* | 1.7% | 28.2% | ? | ?
Cc1ccccc1OCC(O)Cn1c(Br)nc2c1c(=O)n(C)c(=O)n2C (stereo not drawn) | 2.5% | 48.6 | -1.2% | -10.3% | ? | ?
Cc1nn(C(=O)c2cccc(F)c2)c(C)c1S(=O)(=O)N1CCOCC1 | 1.8% | . | -18.6% | 0.2% | -16.4% | -14.9%
CCN(CC(=O)Nc1cccc(OC)c1)C(=O)c1cnc(Cl)c(Cl)c1 | 10.0% | -83.1* | 10.7% | 0.2% | -11.3% | ?
CN1CCN(C(c2ccc(Cl)cc2)c2cc(Cl)c3cccnc3c2O)CC1 (stereo not drawn) | -5.1% | -64.2* | 25.1µM* | ? | ? | 16.4µM*
O=S(=O)(c1ccccc1)N1CCN(Cc2c(O)ccc3ccccc23)CC1 | -0.9% | ? | -28.6% | -18.5% | -19.4% | 15.2%
CC1(NC(=O)CC(c2ccccc2)(c2ccccc2)c2ccccc2)CCN(CCCc2ccccc2)C1=O (stereo not drawn) | -0.2% | -13.4 | -21.5% | 8.91µM* | 23.1µM* | 20.6µM*
O=C1c2cccc3cccc(c23)C(=O)N1CCN1CCN(CC(O)COc2ccccc2)CC1 (stereo not drawn) | 0.0% | 2.4 | 0.7% | 11.4% | -13.5% | -28.9%
Cc1ccc(S(=O)(=O)NCN2C(=O)c3ccccc3C2=O)cc1 | . | 0.0 | -37.2% | -21.7% | -2.5% | -22.9%
NS(=O)(=O)c1cc(C(=O)NC2CCSc3ccccc32)ccc1Cl (stereo not drawn) | 1.26µM* | -14.3 | 9.5% | 1.5% | 9.6% | -20.3%
CC(=O)Nc1c(C)nn(-c2ccccc2)c1N1CCC(C(=O)Nc2ccccc2C(F)(F)F)CC1 | 5.4% | . | 1.2% | 9.2% | -17.5% | -19.8%
CC(C)(C)OC(=O)N1CCC(c2c(C(=O)Nc3ccc4c(c3)OCCO4)cnn2-c2ccccc2)CC1 | -1.1% | . | 2.1% | ? | 23.1µM* | 18.4µM*
Cc1nc(N2CCN(c3ccccn3)CC2)c2c(C)c(C(=O)N3CCN(c4ccccc4F)CC3)sc2n1 | . | ? | 5.1% | 3.2% | ? | 20.6µM*
Cc1ccc(S(=O)(=O)n2ccc3c(OCCOCCNCc4ccc(F)cc4)cccc32)cc1 | . | -88.5* | -115.8% | ? | ? | 18.4µM*
O=C1C2C(c3ccccc3)CC=CC2[C@H](c2ccc3ccccc3c2)N1Cc1ccccc1 (stereo partly drawn) | 3.5% | -19.6 | -8.2% | 0.8% | 20.6µM* | 23.1µM*
COc1cc(-c2nnc(NC(=O)CCS(=O)(=O)c3ccc(F)cc3)o2)cc(OC)c1OC | 0.9% | 5.6 | 2.5% | ? | ? | 18.4µM*
CC1Nc2ncnc(N3CCOCC3)c2N(Cc2ccccc2)C1=O (stereo not drawn) | -8.7% | 28.6 | 7.2% | -3.2% | -18.3% | -12.4%
COCCCNc1ccn2nc(-c3ccccc3)cc2n1 | . | -9.8 | -5.9% | -10.4% | -22.1% | -22.7%
COC(=O)c1cc(OC)c(OC)c(OC)c1NC(=O)c1cc(=O)n(C)c(=O)n1C | 7.1% | . | -11.9% | ? | 2.5% | -3.8%
COc1ccc(NC(=O)CCn2c(=O)c3cccn3c3ccccc32)c(OC)c1 | 6.5% | 0.0 | 1.0% | -16.4% | 16.4µM* | 20.6µM*
Nc1ccn(CC(=O)NCc2ccc3[nH]ccc3c2)c(=O)n1 | 0.4% | 18.5 | 0.2% | -33.5% | 4.8% | -3.0%
C[C@@H]1CCCCO[C@H](CN(C)C(=O)Cc2ccccc2)[C@@H](C)CN([C@H](C)CO)C(=O)c2cc(NC(=O)Nc3ccccc3)ccc2O1 | . | 30.5 | -25.8% | 4.9% | -3.4% | 29.1µM*
SMILES | TDP1 block | IL1B secr inh | HepG2 tox | TGFb SMAD3 inh | DT40 TDP1 CPT | DT40 TDP1 no CPT
Cc1ccc(S(=O)(=O)N2CCC(=O)N(C(COC(=O)Nc3ccccc3)Cc3ccccc3)CC2)cc1 (stereo not drawn) | -3.1% | 0.0 | -26.3% | ? | 20.6µM* | ?
O=C1CCCC2=C1C(c1ccc(O)c(Br)c1)C1=C(CCCC1=O)N2c1ccccc1 | 2.7% | -7.6 | -17.2% | -14.5% | ? | 23.1µM*
O=C(NCCO)c1ccc2[nH]c3c(c2c1)CCCC3 | 3.0% | -14.7 | -52.2% | -5.5% | -3.5% | -18.5%
O=C(Nc1cccc(OC(=O)c2cccnc2)c1)c1cccnc1 | 3.0% | 8.1 | 2.1% | -1.9% | 10.3µM* | 10.3µM*
Cc1ccc(C(=O)CSc2nc(C)cc(C)c2C(N)=O)cc1 | -2.8% | -52.1* | 7.9% | -6.8% | ? | ?
CCCS(=O)(=O)c1ncc(Cl)c(C(=O)Nc2sc3c(c2C(=O)NCC)CCCC3)n1 | . | . | -15.3% | ? | 1µM* | 0.794µM*
COCCN1C(=O)N[C@@H](c2cccc(C(F)(F)F)c2)C(C(C)=O)=C1C | 2.5% | . | . | . | . | .
COc1ccccc1-c1noc(-c2ccc(NC3CCCC3)c([N+](=O)[O-])c2)n1 | 5.7% | . | -2.4% | -10.2% | 18.4µM* | 23.1µM*
CCCCN(Cc1ccccc1)S(=O)(=O)c1cc(Br)cc2c1N(C(=O)C1CC1)CC2 | 5.9% | . | -9.3% | -1.4% | 9.2µM* | 9.2µM*
CN(C)CCOC(=O)c1ccc2[nH]c3c(c2c1)CSCC3 | . | -73.7* | 1.6% | ? | -23.7% | -17.1%
COC1c2ccccc2C(=O)N1Cc1ccc(F)cc1 (stereo not drawn) | . | -8.6 | 9.5% | -16.6% | -6.8% | ?
COc1ccc(C(=O)n2nc(-c3cccnc3)nc2NCc2ccccc2)cc1OC | -3.7% | . | -5.9% | 3.6% | -23.7% | ?
CCC1CN(CCNC(=O)c2ccc(C#CC(C)(C)O)cc2)Cc2cc(OC)ccc2O1 (stereo not drawn) | . | . | . | . | 4.1%[9.04 µM] | ?
CCOc1cccc(/C=N/Nc2ccc(S(=O)(=O)N(CC)CC)cn2)c1O | 8.3% | 51.6 | -10.7% | 0.0% | 0.164µM* | 0.581µM*
Cc1ccc(-c2nn(-c3ccc(F)cc3F)c3c2cnc2ccc(F)cc23)cc1 | 1.2% | . | -0.7% | 15.8% | -12.5% | -29.6%
CCN1CCOC(=O)C1CC(=O)Nc1cc(C)ccc1OC (stereo not drawn) | 0.6% | . | 3.3% | ? | 5.17µM* | 2.59µM*
O=C(CSc1nc2c([nH]c3ccccc32)c(=O)n1-c1ccc(F)cc1)NCc1ccco1 | 3.3% | 6.5 | -21.1% | -6.2% | ? | ?
Cc1cccc(NC(=O)c2oc3ccccc3c2NC(=O)c2cc(=O)c3cc(Cl)ccc3o2)c1 | 3.7% | . | -22.4% | -18.4% | ? | ?

Compound activity: PubChem BioAssay, National Center for Advancing Translational Sciences (NCATS)
